High-throughput results: PubChem, National Center for Advancing Translational Sciences (NCATS)
Hits are enriched below; roughly 2.4% of the tested compounds scored in any of these assays.
ClpP mod: qHTS Assay for Activators of ClpP. 340,000 tested, 1.9% active. purified B. subtilis ClpP, FRET peptide cleavage, 20 min. Potency, µM (series often up to 57.5 µM); active = well fitted falling curve with a large enough effect; inconclusive = small, poorly fitted or top-dose-only effect; inactive = no such curve, though single readings can be large or run the other way; note: the source files actives as falling curves though it sought activators and does not explain the sign; nearly all actives have a fitted effect of over 65% in size
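Purified B. subtilis ClpP, 10 microg/mL final in Tris/HCl pH8 with KCl, BSA, glycerol and Tween-20, cleaved an Abz/nitrotyrosine-quenched decapeptide. Fluorescence (ex 320, em 430) was read at 0 and 20 min at room temperature. Delta was normalized to 5.8 microM ADEP and DMSO/no-enzyme controls.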
Rango dissoc inh: inhibition of RanGTP-driven Rango-importin beta dissociation; O95149+P62826; Biochemical FRET Rango-importin beta, RanGTP-induced dissociation; Potency, µM (series often up to 46.1 µM); 340,000 tested, 0.071% active; AID 540253; calls by dose curve; note: nearly all actives have a fitted effect of over 45% in size
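Compounds sat 5 min at room temperature with 0.1 uM Rango biosensor plus 0.25 uM importin beta, then FRET pre-read. RanGTP-RCC1 (0.6 uM Ran, 2mM GTP, 0.2 uM RCC1) added for 45 min, and the CFP/YFP post-read measured blocked complex dissociation.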
PTAP TSG101 blk: blocks PTAP/TSG101 interaction to inhibit HIV-1 budding. Q99816. Fluorescence polarization, FITC-PTAP peptide / Tsg101 binding. Potency, µM (titrated, usually from 115 µM), actives largely listed as inhibitors. 340,000 tested, under 10 active; active = well fitted inhibition curve with a large enough effect in the main read-out, with a control signal flat, not every such curve was filed as active; inconclusive = small, poorly fitted or top-dose-only effect, or effect the other way, or a change in a side signal; inactive = no such curve, though single readings can be large or run the other way
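Fluorescence polarization binding of Tsg101 binding domain (10 uM final) to FITC-labeled PTAP peptide (50 nM final) in HEPES pH 7.5 buffer with NaCl, Tween 20, EDTA, TCEP. Compounds added before peptide; binding 20 min at RT.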
TDP1 block: blocks human tyrosyl-DNA phosphodiesterase 1; Q9NUW8; recombinant TDP1, AlphaScreen DNA substrate cleavage; Potency, µM (titrated, usually from 130 µM), usual class: inhibitors; 350,000 tested, 0.28% active; AID 485290; note: nearly all actives have a fitted effect of over 40% in size
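E. coli-derived human Tdp1, 1 nM final. Cpd preinc 15 min RT; substrate 15 nM final, 5 min RT; AS bead mix 10 ug/ml final, 10 min RT. Signal loss = tyrosine-FITC cleavage. No-enzyme wells = max signal.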
12-LOX inh: inhibitors of human 12S-lipoxygenase ALOX12; P18054; Potency, µM (doses to about 108 µM), usual class: inhibitors; AID 1671190; purified 12hLO, xylenol orange hydroperoxide absorbance; 580,000 tested, 1.1% active
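Hydroperoxide product was detected by ferrous iron/xylenol orange as the 573 to 405 nm absorbance ratio. Arachidonic acid at 40 uM (final) was turned over for 30 min at room temperature by 150 nM human 12hLO, pH 7.0 Hepes buffer, after 15 min compound preincubation.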
Rango complex inh: inhibitors of Rango-importin beta complex formation | 340,000 tested, 0.031% active | Rango CFP/YFP FRET sensor + importin beta, 45 min | Potency, µM (doses to about 92.2 µM); calls by dose curve; note: nearly all actives have a fitted effect of over 15% in size
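FRET biosensor Rango (snurportin 1 IBB between N-terminal EYFP and C-terminal Cerulean), 50 nM in PBS/1 mM DTT/0.02% Tween-20/0.1% BSA, preincubated 5 min RT with compound; 0.125 microM importin beta added, 45 min RT, CFP/YFP FRET ratio read.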
Hits are given with their value; – = inactive; ? = inconclusive; · = not tested or not shown; ! = repeats disagree; [ ] = dose if it differs, or a comment. Unless noted, calls come from the whole dose curve; as a rule, active = well fitted curve in the direction sought with a large enough effect; inconclusive = small, poorly fitted or top-dose-only effect, or another doubt; inactive = no such curve, though single readings can be large; an effect the other way counts as inactive or inconclusive.

SMILES | ClpP mod | Rango dissoc inh | PTAP TSG101 blk | TDP1 block | 12-LOX inh | Rango complex inh
CCOC(=O)C1CCCN(C(=O)CC(c2ccc3c(c2)OCO3)c2cn(CC)c3ccccc23)C1 (stereo not drawn) | · | · | · | · | – | ·
Cc1sc(NC(=S)NC(=O)CCc2ccccc2)c(C(N)=O)c1C | 28µM | – | – | – | – | –
CC[C@]12c3[nH]c4ccc(Cl)cc4c3CCN1C(=O)[C@@H](CC(=O)NCC13CC4CC(CC(C4)C1)C3)C[C@@H]2C(=O)N1CCN(C(=O)C2CC2)CC1 | – | – | – | – | 40µM | –
Cc1nc(N2C(=O)C(=O)/C(=C(/O)c3ccccc3)C2c2ccccc2F)sc1C (stereo not drawn) | · | · | · | · | – | ·
CC1=C(c2ccc(C)cc2)S(=O)(=O)N(Cc2ccc(C(=O)NCc3cccc(C)c3)cc2)C1=O | – | · | · | – | – | ·
O=C(Nc1cccc(-c2cn3cccnc3n2)c1)c1ccc2c(c1)OCO2 | 28µM | – | – | · | – | –
Cc1cc(=O)oc2cc(OCc3ccc(C(=O)OCC(=O)NC4CCS(=O)(=O)C4)cc3)ccc12 (stereo not drawn) | · | – | – | 8.91µM | – | –
COc1ccc(-c2cnc(C)o2)cc1S(=O)(=O)Nc1ccc(C)c(F)c1 | – | · | · | · | 50.1µM! | ·
CCc1ccc(/C=C/C(=O)c2ccc(O)c(CCCl)c2)cc1 | · | · | · | · | – | ·
CC(=O)c1ccc(NC(=O)N[C@@H]2C=C(C(=O)N[C@H](CC(C)C)C(N)=O)C[C@@H](O)[C@@H]2O)cc1 | · | · | · | · | – | ·
O=C(CCC1CCCC1)NCC1CN(Cc2ccccc2)CCO1 (stereo not drawn) | · | · | · | · | – | ·
COC(=O)C1=C(C)N(Cc2ccccc2)C(=S)N[C@H]1c1cccc(F)c1 | – | – | – | · | ? | –
CCCn1c(=O)[nH]c(=O)c2c1nc(-c1ccc(OC(F)F)c(OC)c1)n2CCOC | 25µM | – | – | – | – | ?
Cc1ccc(C(=O)/C=C/c2ccc(-c3cccc(Cl)c3Cl)o2)cc1 | · | · | · | · | 14µM | ·
CCOCCCn1c(=O)c2ccccc2n2c(=S)[nH]nc12 | – | – | – | · | 3.98µM | –
COc1cccc(Nc2sc(C(=O)c3ccc(F)cc3)c(N)c2C(=O)NCc2ccc(Cl)cc2)c1 | – | · | · | – | – | ·
Cc1cccc(NC(=O)c2cccc(NC(=O)c3ccco3)c2)c1 | · | – | – | · | – | –
O=C(c1ccc(Cl)cc1)C(CN1CCCCCC1)c1ccccc1 (stereo not drawn) | · | · | · | · | – | ·
N#CCCn1cc(-c2csc(NC3CC3)n2)c2ccccc21 | · | · | · | · | 14µM | ·
CS(=O)(=O)C1=NSC2=NC(=O)/C(=C\c3cccn3-c3ccc(Cl)cc3)C(=N)N21 | – | ? | – | 79µM | ? | ?
COCCNC(=O)C(C)OC(=O)c1cc2ccccc2[nH]1 (stereo not drawn) | · | · | · | · | – | ·
COCCn1c(-c2ccc(OC(F)(F)C(F)C(F)(F)F)cc2)nc2c1c(=O)[nH]c(=O)n2CC(C)C (stereo not drawn) | 28µM | – | – | – | – | –
CC(CCc1ccccc1)NC(=O)CC1CC2CCC1C2 (stereo not drawn) | · | · | · | · | – | ·
Cc1cccc2sc(NNC(=O)c3cc(=O)c4ccccc4o3)nc12 | – | – | – | · | 31.6µM | –
CNc1cccc(S(=O)(=O)N2CCN(S(=O)(=O)c3ccc4c(c3)OCCO4)CC2)c1 | · | · | · | – | · | ·
SMILES | ClpP mod | Rango dissoc inh | PTAP TSG101 blk | TDP1 block | 12-LOX inh | Rango complex inh
COc1ccc(C2(C(=O)NCc3cc(F)cc(F)c3)CCOCC2)cc1 | · | · | · | · | –[6.33 µM] | ·
Cc1ncc(CO)c(/C=N/Nc2ccc(C(F)(F)F)cn2)c1O | · | ? | – | – | ? | ?
Cc1cccc(OCC2(CNCc3cnn(C)c3)C[C@@H](O)[C@@H](O)C2)n1 (stereo partly drawn) | · | · | · | · | 28µM | ·
Cc1ccc(S(=O)(=O)c2nnn3c2nc(NCCc2ccccc2)c2sccc23)cc1 | 10µM | · | · | – | – | ·
CCc1noc(-c2cccn3c(CNC(=O)c4cc(C)ccc4C)nnc23)n1 | · | · | · | · | – | ·
S=C(NC1CCCCC1)NN(c1ccccc1)c1ccccc1 | – | – | – | – | 39.8µM | –
CCNC(=O)N1CCCC1c1noc(CCC(=O)NC(CC)CC)n1 (stereo not drawn) | · | · | · | · | – | ·
COc1ccc(-c2nc3ccccc3o2)cc1NC(=O)c1ccc(Br)o1 | 22µM | – | – | – | – | –
Cc1ccc(OCc2ccoc2C(=O)O)cc1C | – | – | – | 50.1µM | – | –
O=C(c1cc(-c2cnccc2Cl)c2cccn2n1)N1CCOCC1 | · | · | · | · | –[6.33 µM] | ·
CCOC(=O)c1c(/N=C/c2cc([N+](=O)[O-])ccc2O)sc(C)c1C | – | – | – | – | 35µM | –
O=C(NCCc1ccccc1)/C(=C/c1ccco1)c1ccccc1 | – | – | – | – | ? | –
COc1nc2cc(C)c(C)cc2nc1C(=O)Nc1c(C)cccc1C | · | · | · | · | – | ·
S=c1[nH]nc(-c2cc(-c3ccccc3)n[nH]2)n1/N=C/c1cccc(Cl)c1 | · | – | – | 35µM | ? | –
CN(c1ccc2c(-c3ccccn3)noc2n1)c1ccc(F)cc1F | · | · | · | · | – | ·
O=C(Nc1ccc(NC(=O)C2CCCN2C(=O)OCc2ccccc2)cc1)c1ccco1 (stereo not drawn) | – | – | – | – | – | –
CSc1ccccc1NC(=O)CN(C)Cc1c(O)ccc2ccccc12 | · | – | – | – | 5µM | –
O=C(NCC1(COc2ccc(C(F)(F)F)cn2)C[C@@H](O)[C@@H](O)C1)c1ccno1 (stereo partly drawn) | · | · | · | · | – | ·
c1ccc(Sc2cccc3ccccc23)c(CNC2=NCCN2)c1 | 3.16µM | – | – | – | ? | –
O=c1c(Cl)c(NCCO)ncn1-c1ccccc1 | 28µM | – | – | – | – | –
CC(C)c1nc(Cl)c(C#N)c2c1COC(C)(C)C2 | – | – | – | – | – | –
C=CCNC(=O)c1ccccc1NC(=O)c1ccccn1 | · | · | · | · | – | ·
COc1ccc(/C=N/N=C2/NC(=O)C(CC(=O)O)S2)cc1OCc1ccc(Cl)cc1Cl (stereo not drawn) | – | – | – | 71µM | – | –
Cn1cc(C(=O)N2CCN(S(=O)(=O)c3ccccc3)CC2)c2ccccc21 | · | · | · | · | – | ·
CC(C)(C)NC(=O)NCC(=O)N1CCc2ccccc21 | · | · | · | · | – | ·
SMILES | ClpP mod | Rango dissoc inh | PTAP TSG101 blk | TDP1 block | 12-LOX inh | Rango complex inh
Cc1ccc(O)c(NC2=C(Cl)C(=O)N(Cc3ccccc3)C2=O)c1 | – | – | – | – | 5.6µM | –
COc1ccc(-c2cn3cccnc3n2)cc1NC(=O)CC(C)C | 28µM | – | – | – | – | –
COc1ccc(/C=C/C(=O)OCC(=O)Nc2ccc(C)cc2)cc1S(=O)(=O)N1CCOCC1 | 7.9µM | – | – | – | – | –
O=C(CN1C(=O)/C(=C\c2ccc(F)cc2)Oc2ccccc21)N1CCN(c2ccccn2)CC1 | 22µM | – | – | – | ? | –
O=C1CN(C(=O)/C=C/c2ccco2)c2ccccc2N1 | · | – | – | 45µM | – | –
O=C(Cc1cccc(F)c1)N1CCC2(CC1)NC(=O)N(c1cccc(F)c1)N2 | · | · | · | · | 6.31µM | ·
O=c1oc(-c2ccccc2)nc2sc3c(c12)CCC3 | – | ? | – | · | ? | ?
O=C(CN1CCOCC1)Nc1ccc(-c2nc3ccccc3[nH]2)cc1 | 25µM | – | – | – | – | –
CCN(CC)C(=O)c1cc(-c2ccccc2OC)on1 | 25.1µM | – | – | – | – | –
